# PubChem BioAssay AID2685 (National Center for Advancing Translational Sciences (NCATS), 2010)
# About 2,100 (0.66%) of roughly 320,000 compounds were called active. Inconclusive results (about 53%) are left out. Calls follow the shape of the dose curve; as a rule, active = well fitted inhibition curve with a large enough effect in the signal ratio, with a control signal flat (not every such curve was filed as active); inconclusive = small, poorly fitted or top-dose-only effect, or effect the other way, or a change in a side signal; inactive = flat fitted curve, though single readings scatter; the % refers to the signal ratio. Many of the other results were omitted from the sample, so actives are more common in it than they were.
# Test: qHTS Assay for Lipid Storage Modulators in Drosophila S3 Cells;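 as to cell number change: cells counted by Cell Tracker Red CMTPX staining in the red channel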; as to lipid storage change, negative = inhibition: % is scaled to controls: 0 for no effect and ±100 for the full control effect
# Details: BODIPY lipid droplet fluorescence, 18-24 h, cells fed with added oleic acid; cell number change: measured here: cell count max response; series mostly up to 46.1 µM; lipid storage change, negative = inhibition: at the top concentration
# Method in brief: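 Drosophila S3 cells got compounds at several concentrations plus oleic acid (400 uM solution). Laser-scanning cytometry with 488 nm excitation read lipid droplets at 500-530 nm and cells at 575-640 nm. Percent activity was relative to 20 uM Triacsin C.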
# Potency is read from the fitted curve at half-maximal effect.
SMILES,"lipid storage change, negative = inhibition",cell number change,Potency,outcome
CCCCC1CCC(c2nc(-c3cccnc3)no2)CC1 (configuration not stated),16.5% (inactive),-3.76%,,
CCCCn1c(SCC(=O)NCc2ccco2)nc2c1c(=O)n(C)c(=O)n2C,-0.0096% (inactive),-2.87%,,
Cc1ccc2nc(/C(C#N)=C\c3ccc(Oc4ccc(C(F)(F)F)cc4[N+](=O)[O-])cc3)[nH]c2c1,-3.61% (inactive),1.55%,,
CC(=O)c1c(C)[nH]c(C(=O)NCc2cccs2)c1C,,,,inactive
COc1ccc(Br)cc1CN1CCCCCCC1,4.43% (inactive),9.97%,,
CCc1cc(=O)oc2c(C)c(OC(C)C(=O)N3CC[C@@]4(O)CCCC[C@H]4C3)ccc12 (some centres not stated),3.29% (inactive),14.6%,,
CCCC(=O)Nc1c(-c2ccccc2Cl)c(=O)c2ccccc2n1C,-11.9% (inactive),21.4%,,
Cc1ccccc1S(=O)(=O)Oc1ccccc1C(=O)Oc1ccccc1,-2.83% (inactive),-11.7%,,
COC(=O)C1=C(C)N=C2SC(C#N)=C(N)N2C1c1cc(OC)c(OC)c(OC)c1 (configuration not stated),-7.72% (inactive),2.55%,,
COc1ccc(Cl)cc1NC(=O)CN(C)CC(=O)N1CC(=O)Nc2ccccc21,,-5.42%,1.3 µM (active),
CCOCCCNC(=O)c1ccc2c(c1)N=C(CC)c1cc(Br)ccc1S2,1.52% (inactive),13.2%,,
COc1ccc(S(=O)(=O)NC2CC(=O)N(c3ccc(C)c(C)c3)C2)cc1C (configuration not stated),,,,inactive
CN(Cc1c(F)cccc1Cl)S(=O)(=O)c1cccs1,,-15.8%,5.8 µM (active),
CCOc1ccc(/C=C/c2nc(C#N)c(NCCCOC)o2)cc1,,-10.5%,18.4 µM (active),
Cc1ccc(-c2cc(C(F)F)n3ncc(C(=O)N4CCc5ccccc5C4)c3n2)cc1,8.24% (inactive),3.7%,,
CCCC(C(=O)NC1CCCC1)N(C(=O)c1snc(C(N)=O)c1N)c1ccc(F)cc1 (configuration not stated),23.9% (inactive),-10.5%,,
NS(=O)(=O)c1ccc(NC(=S)NC(=O)c2cccs2)cc1,-5.53% (inactive),-5.36%,,
O=C(Nc1ccccn1)c1ccc(Cl)c(S(=O)(=O)N2CCOCC2)c1,-1.8% (inactive),13.7%,,
CC(C)c1onc(C(=O)N2CCCCCC2)c1[N+](=O)[O-],-5% (inactive),-15.8%,,
Cc1ccc(S(=O)(=O)CC2CSc3nc(N)cc(=O)n32)cc1 (configuration not stated),-8.79% (inactive),2.18%,,
Cc1ccc2nc(SCC(=O)Nc3cccc(F)c3)nc(=O)n2c1,,1.08%,4.11 µM (active),
O=C(NCCc1ccncc1)Nc1ccc(F)cc1,-6.04% (inactive),5.19%,,

SMILES,"lipid storage change, negative = inhibition",cell number change,Potency,outcome
COCCOC(=O)c1c(NC(=O)COC(=O)Cc2cccc(OC)c2)sc(C(N)=O)c1C,,,6.51 µM (active),
Cc1ccc(-c2nnc(Sc3nc4ccccc4o3)c3ccccc23)cc1,4.8% (inactive),-15.3%,,
CCOC(=O)c1cc2c(=O)n3cccc(C)c3nc2n(CCCOC)c1=NC(=O)c1cccnc1,-13.8% (inactive),-8.27%,,
COC(=O)CSc1nnc(CNC(=O)c2ccc(S(=O)(=O)N(C)C)cc2)n1C,4.97% (inactive),,,
COc1ccc(S(=O)(=O)N(C)CC(=O)N2CCCCCC2)cc1,9.93% (inactive),7.92%,,
O=C(CSc1nc2ccccc2[nH]1)NCC1CCCO1 (configuration not stated),-1.44% (inactive),1.54%,,
Cc1ccccc1C(=O)Nc1cccc(-c2ccc3nncn3n2)c1,-1.94% (inactive),10.3%,,
CC(/C=N/NC(=O)c1nnn(-c2nonc2N)c1CN(C)C)=C\c1ccco1,4.3% (inactive),-0.367%,,
O=[N+]([O-])c1cc([N+](=O)[O-])c2cc3ccccc3nc2c1,,-20.7%,3.26 µM (active),
CNC(=O)C1CCC(=O)N1Cc1ccccc1Cl (configuration not stated),,-10.4%,29.1 µM (active),
Cc1ccccc1-n1c(Cn2c(=O)sc3ccccc32)nnc1SCC(=O)N1CCOCC1,-10.7% (inactive),-4.41%,,
COc1ccc(/C=C2\SC(=S)N(N3CCOCC3)C2=O)c(OC)c1,18% (inactive),7.5%,,
CSc1ccccc1OCc1cc(C(=O)N(C)Cc2cc(C)[nH]n2)no1,-12.2% (inactive),-1.8%,,
CCN(CC)S(=O)(=O)c1ccc(/C=C/C(=O)OCC(=O)Nc2cccc3ccccc23)cc1,7.73% (inactive),15.5%,,
CC(=O)NCCC(=O)Nc1nc(-c2c[nH]c3ccccc23)cs1,,-1.21%,14.6 µM (active),
CCOC(=O)C1CCN(C(=O)c2ccc(N(C)S(=O)(=O)c3ccc(OC)cc3)cc2)CC1,-25.7% (inactive),-4.35%,,
Cc1c(OCC(=O)NCC2CCC(C(=O)O)CC2)ccc2c(-c3ccccc3)cc(=O)oc12 (configuration not stated),6.37% (inactive),0.647%,,
Cc1cc(C(=O)Nc2ccncc2)ccc1[N+](=O)[O-],-12.8% (inactive),-15%,,
COCC(=O)Nc1nc(-c2ccc(-c3ccccc3)cc2)cs1,4.79% (inactive),7.77%,,
CCC(=O)N1CCN(c2ccccc2NC(=O)c2ccc([N+](=O)[O-])o2)CC1,,-1.26%,10.3 µM (active),
O=C(O)C1CC=CCC1C(=O)Nc1ccc(S(=O)(=O)N2CCCc3ccccc32)cc1 (configuration not stated),,4.45%,23.1 µM (active),
O=C(O)CCc1ccc(-c2ccc(F)cc2)n1Cc1ccco1,3.2% (inactive),-0.476%,,

SMILES,"lipid storage change, negative = inhibition",cell number change,Potency,outcome
O=C(O)c1ccccc1C(=O)N1CCN(c2ccccc2)CC1,-1.29% (inactive),0.845%,,
O=C(OC1CCOC1=O)c1cc(-c2cccc(Br)c2)nc2ccccc12 (configuration not stated),4.32% (inactive),21.7%,,
COc1ccc(Cl)cc1NC(=O)C1CCCN(S(=O)(=O)c2cccc3nonc23)C1 (configuration not stated),6.59% (inactive),8.35%,,
COc1ccc(Cl)cc1NC(=O)CCn1c(=O)oc2ccccc21,-13.1% (inactive),,,
COc1cc(Cl)cc(C(=O)O)c1OCC(=O)O,7.31% (inactive),3.53%,,
Cc1c(NC(=O)c2ccc(N(C)S(=O)(=O)c3ccccc3)cc2)c(=O)n(-c2ccccc2)n1C,3.31% (inactive),0.409%,,
Cc1ccc(C(NC(=O)C2CCCCC2)c2c(O)ccc3ccccc23)cc1 (configuration not stated),,-26.6%,13 µM (active),
COc1cc(/C=C/C(=O)O)cc(S(=O)(=O)NCCO)c1OC,-2.02% (inactive),-11.7%,,
N/C(=N\OC(=O)c1cccc2ccccc12)c1ccc(Br)cc1,,18.1%,10.3 µM (active),
O=C(COc1ccc([N+](=O)[O-])cc1)Nc1ccc(NC(=O)c2ccccc2)cc1,8.49% (inactive),-8.36%,,
CCc1ccc(CN(C)C(=O)c2cc(=O)c3ccccc3o2)cc1,,,,inactive
CCc1cc(=O)oc2c(C)c(OC(C)C(=O)N3CCC[C@@H]3C(=O)O)ccc12 (some centres not stated),-7.03% (inactive),15.4%,,
CCOC(=O)C1CCCN(C(=O)c2cc(S(=O)(=O)Nc3ccccc3OC)ccc2C)C1 (configuration not stated),7.98% (inactive),12%,,
Cc1cc(C)c(OCC(=O)Nc2ccc(S(=O)(=O)N3CCCC3)cc2)c(C)c1,,,,inactive
O=C(C(c1ccccc1)c1ccccc1)N1CCN(CC(O)COc2ccccc2)CC1 (configuration not stated),,-10.2%,4.61 µM (active),
CN1C(=O)/C(=C/c2cccc(Cl)c2)Sc2ccc(C(=O)N3CCOCC3)cc21,,,,inactive
CC(=O)COc1nc2c(c(-c3ccco3)c1C#N)CCc1ccccc1-2,-0.398% (inactive),7.55%,,
Cc1ccc(S(=O)(=O)N/N=c2\oc3ccccc3cc2C(=O)Nc2cccc(C)c2)cc1,19.4% (inactive),-24.3%,,
O=C(c1ccc(Cl)cc1)c1ccc(CN2C(=O)c3ccccc3C2=O)o1,2.8% (inactive),8.92%,,
CCOc1ccccc1NC(=O)C(c1ccccc1)N1CCN(C(=O)c2ccco2)CC1 (configuration not stated),9.01% (inactive),-20.1%,,
Cc1cc(C)cc(NC(=O)C(=S)NCc2ccccc2)c1,-0.376% (inactive),9.48%,,
